{"source": "the supplement of paper PMC11417369", "note": "Whole data set: some 25,000 sequences, median “ln(normalized median fluorescence intensity)” near 9.3, cut for the highest 2% near 10. The sample as a whole holds a higher share of the highest values than the screen did."}
{"system": "PF3D7_0420300 AP2 domain 1 (GST-tagged)", "experiment": "gcPBM binding intensity (ln(normalized median fluorescence intensity)); higher = stronger DNA binding", "method_in_brief": "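Using an Agilent 4 × 180k array, primer-extended double-stranded 36-bp intergenic genomic probes and negative controls were exposed for 1 h to GST-fused P. falciparum DNA-binding domains expressed in E. coli. Binding was carried out in 1× PBS with 1% milk, 0.2 mg/ml BSA, 0.5% salmon testes DNA and 0.03% Triton X-100, and protein was detected with Alexa488 anti-GST antibody and a 488 nm scan. Binding intensity is the highest Masliner-normalised natural-log median intensity across replicate spots of either probe orientation.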"}
{"sequence": "AAAAAAAAAGTATTATGTACATAAAAATAAAAAAAT [XGTACX_site4166]", "gcPBM binding intensity (ln)": 9.42}
{"sequence": "CACGCGCACCAACACACACACACACCCATATATATA [CACACA_site2204]", "gcPBM binding intensity (ln)": 10.3}
{"sequence": "TAATTTTCTTTTTATCGTTTTTTTTTTTTTTTTTTT [XGTACX_negctrl_site432]", "gcPBM binding intensity (ln)": 9.02}
{"sequence": "TTCAAAATAAAAAATTCACACACATATATATATATA [CACACA_site8653]", "gcPBM binding intensity (ln)": 9.33}
{"sequence": "GAAGGAAATAATAGTAGTACAAATGGTAAGAAATAT [XGTACX_site5845]", "gcPBM binding intensity (ln)": 9.7}
{"sequence": "ATAAAAAAAAGACACACACACATATATATATATATA [CACACA_site3073]", "gcPBM binding intensity (ln)": 9.67}
{"sequence": "ATATATTTTTTCTTAACACACATATATAAAATAAAA [CACACA_site3500]", "gcPBM binding intensity (ln)": 9.24}
{"sequence": "TATAAATTTATAAATAGTACATATATTTATATATAT [XGTACX_site6433]", "gcPBM binding intensity (ln)": 9.07}
{"sequence": "AATAAAGCAATAAATACACACATATTTATATTTATA [CACACA_site7390]", "gcPBM binding intensity (ln)": 9.56}
{"sequence": "GTATATATATATATATGTACTAATTAGTAGTTTACG [XGTACX_site6274]", "gcPBM binding intensity (ln)": 9.25}
{"sequence": "TTAATCCACAGACACACACACACAAAATAAAATACA [CACACA_site244]", "gcPBM binding intensity (ln)": 10.2}
{"sequence": "GCACAAATATATATATATATATATATATATATATAT [GTGCAC_negctrl_site661]", "gcPBM binding intensity (ln)": 9.06}
{"sequence": "TATACTCATGGACACACACACATACACAGACATACA [CACACA_site5024]", "gcPBM binding intensity (ln)": 9.92}
{"sequence": "CGCGCACCCAGACACACACACACACCCATATATATA [CACACA_site2203]", "gcPBM binding intensity (ln)": 10.2}
{"sequence": "ATAATATAAACATACACACACACATATATATATATA [CACACA_site5591]", "gcPBM binding intensity (ln)": 10}
{"sequence": "CACGCATACAGACACACACACACACCGATATATATA [CACACA_site8113]", "gcPBM binding intensity (ln)": 10.3}
{"sequence": "TTTATTTTCCAAAGGGTGCACATAGTTGAAACGATA", "gcPBM binding intensity (ln)": 9.2}
{"sequence": "TACATAATACATATAACACACACAATTATACATAAA [CACACA_site9060]", "gcPBM binding intensity (ln)": 10}
{"sequence": "AAATGAAAGAACAGCACACATATATATTATATATAA [CACACA_site2002]", "gcPBM binding intensity (ln)": 9.63}
{"sequence": "TAGAAGCAGAAACACACACACATACATACACATACA [CACACA_site1467]", "gcPBM binding intensity (ln)": 9.99}
{"sequence": "ATTCATATGAAACACACACACACACCCATAAAAAAA [CACACA_site3246]", "gcPBM binding intensity (ln)": 10.1}
{"sequence": "AAAAAGGGTATTATTACACACACGTAAATATTAATA [CACACA_site101]", "gcPBM binding intensity (ln)": 9.61}
{"sequence": "AATGTACACGCACCCACACACAAACAAATATAAATA [CACACA_site7319]", "gcPBM binding intensity (ln)": 9.81}
{"sequence": "ATATCGGGTGCATTAACACACATTTATTTGAATAAA [CACACA_site2350]", "gcPBM binding intensity (ln)": 9.24}
{"sequence": "CAATTTATAAAGAAAACACACATATACCTATATACA [CACACA_site6710]", "gcPBM binding intensity (ln)": 9.55}
{"sequence": "TTTTTAATAACACTTTTGAAAAATAAAATAAAATAA [CACACA_negctrl_site821]", "gcPBM binding intensity (ln)": 8.8}
{"sequence": "ATAAAGCACACCGACACACACATATATATATATATA [CACACA_site1047]", "gcPBM binding intensity (ln)": 9.8}
{"sequence": "ATAACAAAATAAAACACACACACAAATGTACAGATA [CACACA_site5358]", "gcPBM binding intensity (ln)": 10.3}
{"sequence": "TGTAAATATATATATACACACACACCGAAGCAATAG [CACACA_site8960]", "gcPBM binding intensity (ln)": 10.1}
{"sequence": "GTTTGGTGGTGTTTTGGTACGTACGGGGGGGTATGT [XGTACX_site1983]", "gcPBM binding intensity (ln)": 10.9}
{"sequence": "ATTTCTCTATCGTAATGTACAAAAAAAAGGAAAAAA [XGTACX_site1323]", "gcPBM binding intensity (ln)": 9}
{"sequence": "TAAAAGAAATAATATACACACATATATAAAAATAAA [CACACA_site1329]", "gcPBM binding intensity (ln)": 9.6}
{"sequence": "TAAATATATATATACACACACATACACAAAAAAAAA [CACACA_site3580]", "gcPBM binding intensity (ln)": 10.1}
{"sequence": "ATGCATATATTTATGTGTACATATATTTGTAGGGGG [XGTACX_site6063]", "gcPBM binding intensity (ln)": 10.7}
{"sequence": "AATGGCAAAATAGGCACACACACATATACAGATATA [CACACA_site4726]", "gcPBM binding intensity (ln)": 10.1}
{"sequence": "TATTTATACCTATACACACACACACGGATATTTATA [CACACA_site7123]", "gcPBM binding intensity (ln)": 10.2}
{"sequence": "AAGAAAAAAATTTATACAAGAATTTTTTATTATTAA [TGCATGCA_negctrl_site587]", "gcPBM binding intensity (ln)": 8.9}
{"sequence": "CGCACCCACAGACACACACACACATATATATATATA [CACACA_site2202]", "gcPBM binding intensity (ln)": 10.2}
{"sequence": "TATATATATATATATGCATGTACATATATTTGTTAT [TGCATGCA_site379]", "gcPBM binding intensity (ln)": 9.57}
{"sequence": "CCCATGTAATATTAAACACACACTCATATAACACAA [CACACA_site7906]", "gcPBM binding intensity (ln)": 9.71}
{"sequence": "AAAGGGGAGATATGAACACACAAAAAAAAAATATAT [CACACA_site7378]", "gcPBM binding intensity (ln)": 9.58}
{"sequence": "AAAAAAAAAAAAAACACACACACACCCATAAATATA [CACACA_site151]", "gcPBM binding intensity (ln)": 9.88}
{"sequence": "GGCAACATTTGAAACACACACACATACAAACAAACA [CACACA_site3307]", "gcPBM binding intensity (ln)": 9.97}
{"sequence": "TTAATAAGAGAGCAATAGGTGGACTGTTTCTTTTAT [CACACA_negctrl_site1239]", "gcPBM binding intensity (ln)": 9.22}
{"sequence": "AAAAAAAAAAAAAAGGTGCAAATAAATTAACCTTAT", "gcPBM binding intensity (ln)": 9.16}
